A number with no mark means an inactive call. Inconclusive results are not listed. The source made the active and inactive calls. Unless noted, calls follow the shape of the full dose curve.

The source of these data is PubChem BioAssay (Tox21).

Test [1] can be described thus: Nuclear factor erythroid 2-related factor 2/antioxidant responsive element (Nrf2/ARE) small molecule agonists: qHTS cell viability counter screen in human keratinocytes (AID 1919968; active = well fitted curve in the direction sought with a large enough effect in the repeat runs; an effect the other way counts as inactive or inconclusive; also: nearly all actives have a fitted effect of over 55% in size; also: potency is read from the fitted curve at half-maximal effect). The method, boiled down:
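Measured as CellTiter-Fluor fluorescence, this readout tracks cytotoxicity in the same wells as the ARE-luciferase screen. HaCaT reporter cells (1,500/well) received compounds after a 5 h pre-incubation and were exposed for 23 h.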
(Quantitative high-throughput screening tests each substance at several concentrations.)

Test [2] can be described thus: Nuclear factor erythroid 2-related factor 2/antioxidant responsive element (Nrf2/ARE) small molecule agonists: luciferase reporter gene qHTS assay in human keratinocytes (AID 1919969). Also: nearly all actives have a fitted effect of over 35% in size. Also: potency is read from the fitted curve at half-maximal effect.
Test [3] deals with Gonadotropin-releasing hormone receptor (Homo sapiens) (UniProt P30968). Put plainly: Human gonadotropin-releasing hormone receptor (GnRHR) small molecule agonists, calcium flux assay in GnRHR-HEK293 cells (AID 1920063). Also: nearly all actives have a fitted effect of over 35% in size. The method in brief: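 Fluorescence kinetics (480 nm excitation, 540 nm emission; 3 min, 1 s steps) report calcium mobilisation in human GnRHR-HEK293 cells in agonist mode. Dye incubation: 1 h, 37 C.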
Gonadotropin-releasing hormone receptor (Homo sapiens), sequence (P30968 whole entry, looked up): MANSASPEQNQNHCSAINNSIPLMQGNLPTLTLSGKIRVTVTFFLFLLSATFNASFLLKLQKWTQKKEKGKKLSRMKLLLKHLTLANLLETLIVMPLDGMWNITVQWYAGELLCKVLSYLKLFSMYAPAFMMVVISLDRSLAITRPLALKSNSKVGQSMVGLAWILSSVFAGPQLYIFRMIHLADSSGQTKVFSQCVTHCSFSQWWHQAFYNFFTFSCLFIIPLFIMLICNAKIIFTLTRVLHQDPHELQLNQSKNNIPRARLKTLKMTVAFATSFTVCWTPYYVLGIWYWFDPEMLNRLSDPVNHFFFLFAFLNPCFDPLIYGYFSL
For orientation: Calcium flux is commonly read through the fluorescence of an indicator in the cells.

In test [4] the target is KiSS-1 receptor (Homo sapiens) (UniProt Q969F8). Put plainly: Human kisspeptin (KISS1R) small molecule agonists, calcium flux assay in KISS1R-HEK293 cells (AID 1920064; active = well fitted curve in the direction sought with a large enough effect in the repeat runs; an effect the other way counts as inactive or inconclusive). The method in brief: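 Measures KISS1R agonism through calcium-sensitive dye fluorescence in stably transfected HEK293 cells, read for 3 min after pin-tool compound delivery; 15-point titrations in triplicate.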
KiSS-1 receptor (Homo sapiens), sequence (Q969F8 whole entry, looked up): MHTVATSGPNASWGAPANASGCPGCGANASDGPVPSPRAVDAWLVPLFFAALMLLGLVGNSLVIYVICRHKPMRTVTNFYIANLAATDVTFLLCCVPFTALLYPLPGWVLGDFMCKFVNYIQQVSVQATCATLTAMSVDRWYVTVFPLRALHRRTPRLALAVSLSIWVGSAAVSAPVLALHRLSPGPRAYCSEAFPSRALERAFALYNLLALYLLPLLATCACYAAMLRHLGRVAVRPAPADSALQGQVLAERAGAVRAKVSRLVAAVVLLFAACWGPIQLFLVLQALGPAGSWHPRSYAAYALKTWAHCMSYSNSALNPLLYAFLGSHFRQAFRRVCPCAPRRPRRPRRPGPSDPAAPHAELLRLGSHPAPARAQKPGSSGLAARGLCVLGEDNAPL

The nature of test [5]: G protein-coupled receptor (GPCR) small molecule agonists, calcium flux assay: HEK293 wild type cell line counter screen (AID 1920065). The method, boiled down: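 Readout: fluorescence at 480 nm excitation/540 nm emission, sampled at 1 s intervals for 3 min. Cells had been cultured 18 h, then dye-loaded 1 h at 37 C before compound or ATP addition.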
Test [6] is described as follows: p53 small molecule agonists, cell-based qHTS assay with rat liver microsomes: qHTS cell viability counter screen (AID 1963580). Also: nearly all actives have a fitted effect of over 45% in size. The method in brief: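 p53RE-bla HCT-116 cells (4,000/well) rested 5 h at 37 C, then given Tox21 compounds in DMSO with rat liver microsomes (0.5 mg/mL final) plus NADPH (0.5 mg/mL final) for 16 h at 37 C. Viability read by CellTiter-Glo luminescence after 30 min at room temperature.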

Test [7] in a line: p53 small molecule agonists, cell-based qHTS assay: qHTS cell viability counter screen (AID 1963581). Also: nearly all actives have a fitted effect of over 45% in size. Also: potency is read from the fitted curve at half-maximal effect. The method, boiled down: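 In the same plates used for the p53 bla reporter, HCT-116 cells given compounds for 16 h at 37 C received CellTiter-Glo; luminescence was recorded 30 min later at room temperature.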
The target in test [8] is 5-hydroxytryptamine receptor 2A (Homo sapiens) (UniProt P28223). Put plainly: 5-hydroxytryptamine receptor 2A (HTR2A) small molecule antagonists, cell-based qHTS assay (AID 1963586). Also: nearly all actives have a fitted effect of over 45% in size. The method, boiled down: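 Antagonist-mode intracellular calcium assay: DOI (4 nM) added after 5 min compound pre-incubation at room temperature to dye-loaded HTR2A-CHO cells. Fluorescence followed for 3 min, sampled every second.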
5-hydroxytryptamine receptor 2A (Homo sapiens), sequence (P28223 whole entry, looked up): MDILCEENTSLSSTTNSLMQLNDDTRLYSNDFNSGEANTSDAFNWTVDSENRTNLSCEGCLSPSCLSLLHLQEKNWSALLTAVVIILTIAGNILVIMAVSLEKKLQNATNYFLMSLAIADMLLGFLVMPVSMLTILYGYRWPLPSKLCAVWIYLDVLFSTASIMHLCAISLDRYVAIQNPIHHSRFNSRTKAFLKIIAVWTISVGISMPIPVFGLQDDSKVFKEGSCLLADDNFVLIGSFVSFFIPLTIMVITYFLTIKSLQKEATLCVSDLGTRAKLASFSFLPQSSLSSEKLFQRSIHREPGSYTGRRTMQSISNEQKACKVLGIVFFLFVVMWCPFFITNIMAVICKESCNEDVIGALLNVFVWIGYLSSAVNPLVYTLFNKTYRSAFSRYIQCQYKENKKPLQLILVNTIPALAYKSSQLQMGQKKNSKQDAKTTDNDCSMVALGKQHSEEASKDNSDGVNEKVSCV

For test [9] the target is unchanged. Put plainly: 5-hydroxytryptamine receptor 2A (HTR2A) small molecule agonists, cell-based qHTS assay (AID 1963587). Also: nearly all actives have a fitted effect of over 30% in size. The method in brief:
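HTR2A-CHO cells, plated 18 h at 37 C/5% CO2, dye-loaded 1 h at 37 C; compounds in DMSO added by pin tool (agonist mode). Intracellular calcium flux read as kinetic fluorescence on FDSS over 2 min at 1 s intervals.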

The target in test [10] is Muscarinic acetylcholine receptor M1 (Homo sapiens) (UniProt P11229). Put plainly: Cholinergic receptor muscarinic 1 (CHRM1) small molecule antagonists, cell-based qHTS assay (AID 1963588). Also: nearly all actives have a fitted effect of over 40% in size. The method, boiled down:
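CHRM1-CHO calcium-flux assay, antagonist mode. Cells were seeded 18 h, dye-loaded 1 h at 37 C and given compound for 5 min at RT, then acetylcholine was added at 50nM. FDSS fluorescence was read 3 min; 15 concentrations, three runs.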

For test [11] the target is unchanged. Put plainly: Cholinergic receptor muscarinic 1 (CHRM1) small molecule agonists, cell-based qHTS assay (AID 1963589). Also: nearly all actives have a fitted effect of over 35% in size. The method, boiled down: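 Each compound was tested at 15 concentrations across three independent runs on dye-loaded CHO cells stably expressing human CHRM1, reading intracellular calcium fluorescence kinetically at 1 sec intervals.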
Test [12] concerns the target Beta-2 adrenergic receptor (Homo sapiens) (UniProt P07550). Put plainly: Adrenergic beta2 receptor (ADRB2) small molecule antagonists, cell-based qHTS assay (AID 1963592). Also: nearly all actives have a fitted effect of over 50% in size. Also: potency is read from the fitted curve at half-maximal effect. As to activity change, negative = inhibition: series mostly up to about 92 µM. The method, boiled down:
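Cells (CHO, stable ADRB2 overexpression) incubated 18-20hr at 37C; compounds added from DMSO; agonist mix (1nM isoproterenol, 100uM IBMX, 25uM Ro-20-1724) added; 0.5hr RT; d2-cAMP and anti-cAMP-cryptate added; 1hr RT; 665/615 nm read.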

The target of test [13] is D(2) dopamine receptor (Homo sapiens) (UniProt P14416). Put plainly: Dopamine D2 receptor (DRD2) small molecule agonists, cell-based qHTS assay (AID 1963594). Also: nearly all actives have a fitted effect of over 35% in size. The method, boiled down: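 HEK293 cells stably expressing DRD2 were cultured 24 h at 37 C, then given Ro20-1724 (0.1 mM final) and compounds for 10 min at room temperature. NKH477 (200nM) was then added for 30 min. cAMP was read by HTRF.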
D(2) dopamine receptor (Homo sapiens), sequence (P14416 whole entry, looked up): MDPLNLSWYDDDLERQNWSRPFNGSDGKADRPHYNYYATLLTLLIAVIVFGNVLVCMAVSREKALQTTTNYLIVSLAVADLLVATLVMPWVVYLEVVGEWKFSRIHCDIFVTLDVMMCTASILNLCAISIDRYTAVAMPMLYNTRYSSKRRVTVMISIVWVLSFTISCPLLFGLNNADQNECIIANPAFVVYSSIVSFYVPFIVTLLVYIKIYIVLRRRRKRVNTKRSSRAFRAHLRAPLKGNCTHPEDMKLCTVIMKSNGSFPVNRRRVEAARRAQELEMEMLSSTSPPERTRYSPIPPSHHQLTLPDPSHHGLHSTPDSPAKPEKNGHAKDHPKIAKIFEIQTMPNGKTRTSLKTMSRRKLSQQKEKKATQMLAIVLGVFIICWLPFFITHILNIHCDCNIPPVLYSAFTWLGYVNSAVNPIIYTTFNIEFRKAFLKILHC

Test [14] has the same target. Put plainly: Dopamine D2 receptor (DRD2) small molecule antagonists, cell-based qHTS assay (AID 1963595; active = well fitted inhibition curve with a large enough effect in the signal ratio in the repeat runs, with a control signal flat; the % refers to the signal ratio). The method, boiled down:
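HEK293 cells stably expressing DRD2 were preincubated with 0.1 mM Ro20-1724, then with compound for 10 min at room temperature. Cells were stimulated with 200 nM NKH477 plus 12 nM quinpirole for 30 min, and cAMP was read by HTRF.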

Test [15] is described as follows: cAMP Responsive Elements (CRE) small molecule agonists, cell-based qHTS assay (AID 1963590). The method in brief: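 Cell line: CRE-bla HEK 293T; medium DMEM/10% dialyzed FBS/0.1 mM NEAA/1 mM pyruvate/25 mM HEPES; 3 h compound exposure; beta-lactamase FRET readout after 2 h substrate loading at RT.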
Test [16] in a line: cAMP Responsive Elements (CRE) small molecule antagonists, cell-based qHTS assay (AID 1963591; active = well fitted inhibition curve with a large enough effect in the signal ratio in the repeat runs, not every such curve was filed as active; the % refers to the signal ratio). The method, boiled down:
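Inhibition of NKH477-driven (0.25 uM final) CRE-beta-lactamase signal in HEK293T cells, 3 h compound exposure at 37 °C, detected by FRET substrate fluorescence.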

Test [17] has as its target Beta-2 adrenergic receptor (Homo sapiens) (UniProt P07550). Put plainly: Adrenergic beta2 receptor (ADRB2) small molecule agonists, cell-based qHTS assay (AID 1963593).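 Also: CHO cells stably overexpressing human ADRB2.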 The method in brief:
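CHO cells stably over-expressing ADRB2 were plated overnight at 37C, then dosed with compounds plus a stimulation mix containing 100uM IBMX and 25uM Ro-20-1724 for 0.5hr at room temperature. cAMP was measured by HTRF competition, 1hr.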

Test [18] is described as follows: p53 small molecule agonists, cell-based qHTS assay with human liver microsomes: qHTS cell viability counter screen (AID 1963579). Also: nearly all actives have a fitted effect of over 45% in size. The method, boiled down: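 Metabolic activation used human liver microsomes and NADPH, both 0.5 mg/mL final, over 16 hours at 37 C on p53RE-bla cells (4,000/well). Cytotoxicity measured by CellTiter-Glo luminescence, 30 min at room temperature.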
% is scaled to controls: 0 for no effect and ±100 for the full control effect.

Muscarinic acetylcholine receptor M1 (Homo sapiens), sequence (P11229 whole entry, looked up): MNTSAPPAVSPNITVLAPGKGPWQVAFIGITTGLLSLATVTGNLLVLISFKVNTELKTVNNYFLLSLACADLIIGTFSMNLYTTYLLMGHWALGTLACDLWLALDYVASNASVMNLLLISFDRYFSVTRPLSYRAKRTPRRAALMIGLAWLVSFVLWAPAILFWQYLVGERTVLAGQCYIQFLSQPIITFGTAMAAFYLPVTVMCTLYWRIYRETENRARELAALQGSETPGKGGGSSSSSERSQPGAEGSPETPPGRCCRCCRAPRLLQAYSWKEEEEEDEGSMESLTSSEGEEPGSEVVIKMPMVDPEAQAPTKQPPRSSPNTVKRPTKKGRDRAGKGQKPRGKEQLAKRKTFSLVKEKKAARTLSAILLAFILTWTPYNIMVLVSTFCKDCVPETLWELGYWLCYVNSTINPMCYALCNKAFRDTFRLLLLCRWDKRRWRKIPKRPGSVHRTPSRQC
Beta-2 adrenergic receptor (Homo sapiens), sequence (P07550 whole entry, looked up): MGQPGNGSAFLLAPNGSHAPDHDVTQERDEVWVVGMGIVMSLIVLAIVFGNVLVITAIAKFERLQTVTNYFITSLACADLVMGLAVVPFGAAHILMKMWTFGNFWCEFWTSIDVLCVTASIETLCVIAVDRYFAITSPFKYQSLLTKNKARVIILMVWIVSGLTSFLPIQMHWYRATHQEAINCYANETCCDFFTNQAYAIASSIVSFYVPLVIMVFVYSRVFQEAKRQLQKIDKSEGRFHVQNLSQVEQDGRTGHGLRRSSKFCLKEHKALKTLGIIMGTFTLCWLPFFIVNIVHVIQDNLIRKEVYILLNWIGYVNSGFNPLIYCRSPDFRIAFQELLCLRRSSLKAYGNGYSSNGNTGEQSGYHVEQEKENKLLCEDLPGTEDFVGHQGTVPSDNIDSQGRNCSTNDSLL

Regarding `C=C1C(C)(C)[C@@]2(Cl)C(Cl)[C@]1(Cl)C(Cl)(Cl)C2(Cl)Cl` (stereo partly drawn), the Potency was 47.7 µM (active) in test [1], 9.51 µM (active) in test [2] and 40 µM (active) in [7]. Moreover, the Potency result in test [3], in [4], in test [5], in [6], in test [8] and in [9] was “inactive” in each case. Also, the Potency result in test [10], in [11], in test [12], in test [13] and in test [14] was “inactive” in each case.
In the case of `C=CCCCCCCCCCCCCCC`, the activity change, negative = cytotoxicity was 5.7% [at 19 µM] in [1], -3.36% [at 13.5 µM] in test [6] and -15.7% [at 13.5 µM] in [7]. For the same molecule, the activity, positive = activation in test [2] was -0.484% [at 19 µM]. In addition, in test [3], the activity change is 0.565% [at 11.8 µM, hits give high values]. The activation in [4] is -0.0025% [at 15.8 µM]; in test [5] it was 0.0173% [at 11.8 µM]; in [9], 4.53% [at 15.9 µM]; in test [11], -0.058% [at 15.8 µM]; in test [15] it was -0.128% [at 19 µM]; in test [13], -4.33% [at 19 µM]. In addition, the activity, negative = inhibition in test [8] is 4.99% [at 12.7 µM]; in test [10], -25.1% [at 12.6 µM]. The results for the activity change, negative = inhibition in test [12] and in test [14] were 8.54% [at 19 µM] and -4.22% [at 18.9 µM], respectively.
As for `CN(Cc1ccc(C(C)(C)C)cc1)Cc1cccc2ccccc12`, the Potency in [1] is 11.9 µM (active). Moreover, the Potency entry in test [2], in [3], in [4], in [5], in [6] and in test [7] was “inactive” throughout. The Potency entry in [16], in [12], in test [13] and in test [14] was “inactive” throughout.
Turning to `Cn1c(=O)c2c(ncn2CC2OCCO2)n(C)c1=O`, the Potency result in test [1], in test [2], in test [3], in test [4], in test [5] and in [6] was “inactive” throughout. For the same molecule, the Potency result in [7], in [15], in test [16], in [12], in test [17] and in [13] was “inactive” throughout. Besides, the Potency entry in test [14] is “inactive”.
For the molecule `CC(C)(Cc1c[nH]c2ccccc12)NCC(O)COc1ccccc1C#N` (stereo not drawn), the Potency result in test [1], in [2], in test [3], in test [4], in [5] and in test [6] was “inactive” each time. For the same molecule, the Potency entry in test [7], in test [9], in test [10], in test [11], in test [15] and in test [13] was “inactive” throughout. Moreover, the Potency entry in test [14] was “inactive”. Further, in test [12], the Potency is 0.0067 µM (active).
As for `Nc1ccn([C@@H]2O[C@H](CO)[C@@H](O)C2O)c(=O)n1` (stereo partly drawn), the Potency result in test [1], in test [2], in test [3], in [4], in [5] and in test [18] was “inactive” in each case. Also, the Potency result in test [7], in [15], in test [16], in test [12], in test [17] and in test [13] was “inactive” each time. Moreover, the Potency entry in test [14] was “inactive”.
Regarding `S=C([S-])NCCNC(=S)[S-].S=C([S-])NCCNC(=S)[S-].[Mn+2].[Zn+2]`, the Potency entry in test [1], in test [2], in [3], in test [4], in test [5] and in test [6] was “inactive” each time. The Potency entry in [7], in [8], in test [9], in test [11], in test [15] and in test [12] was “inactive” throughout. Also, the Potency result in test [13] is “inactive”.
